Where a name gives a salt, the structure may show the parent alone. ± gives the standard deviation of the averaged measurements.
The compounds below were run on E. coli TESEC Mtb Asd (assay: growth (OD600 after 10 h); higher = more growth (less inhibition)). Conditions: arabinose induction (level): High; compound 0.1 mM; raw OD600 reference: median of DMSO wells 0.331, cell-free background 0.041.
Protocol: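 TESEC E. coli strains in which the native enzyme is deleted and replaced by arabinose-inducible Mtb Asd, DapB, CysH or TrpD, each grown in its selective medium. Strains were screened against the Prestwick library at 0.1 mM and 1% DMSO in 384-well format at low and high arabinose induction. Growth is read as OD600 after 10 h in triplicate.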

SMILES	growth
C[C@H](O)C(=O)Nc1c(I)c(C(=O)NC(CO)CO)c(I)c(C(=O)NC(CO)CO)c1I [Iopamidol]	0.443 ± 0.035
CCCCNc1cc(C(=O)O)cc(S(N)(=O)=O)c1Oc1ccccc1 [Bumetanide]	0.226 ± 0.01
CN(C)CCCOc1nn(Cc2ccccc2)c2ccccc12 [Benzydamine hydrochloride]	0.193 ± 0.043
CCn1nc(C(=O)O)c(=O)c2cc3c(cc21)OCO3 [Cinoxacin]	0.335 ± 0.024
CCCCOC(=O)c1ccc(N)cc1 [Butamben]	0.566 ± 0.058
C#C[C@]1(O)CC[C@H]2[C@@H]3CCC4=CCCC[C@@H]4[C@H]3CC[C@@]21C [Lynestrenol]	0.312 ± 0.033
CCc1c2c(nc3ccc(OC(=O)N4CCC(N5CCCCC5)CC4)cc13)-c1cc3c(c(=O)n1C2)COC(=O)[C@]3(O)CC [Irinotecan hydrochloride trihydrate]	0.321 ± 0.042
CN(C)CCn1nnnc1SCC1=C(C(=O)O)N2C(=O)[C@@H](NC(=O)Cc3csc(N)n3)[C@H]2SC1 [Cefotiam hydrochloride]	0.265 ± 0.012
O=S(=O)(O)c1cc(O)ccc1O [Ethamsylate]	0.211 ± 0.034
NNC(=O)c1ccncc1 [Isoniazid]	0.396 ± 0.028
O=C(O)/C=C/c1ccc(Cn2ccnc2)cc1 [Ozagrel hydrochloride]	0.248 ± 0.03
NCCC[C@H](N)CC(=O)N[C@H]1CNC(=O)[C@H]([C@H]2C[C@H](O)NC(N)=N2)NC(=O)/C(=C/NC(N)=O)NC(=O)[C@H](CO)NC(=O)[C@H](CO)NC1=O [Viomycin sulfate]	0.281 ± 0.032
CC1CS(=O)(=O)CCN1/N=C/c1ccc([N+](=O)[O-])o1 (stereo not drawn) [Nifurtimox]	0.212 ± 0.049
CC(C)C(=O)Nc1ccc([N+](=O)[O-])c(C(F)(F)F)c1 [Flutamide]	0.156 ± 0.024
Nc1ccc(S(=O)(=O)Nc2cnc3ccccc3n2)cc1 [Sulfaquinoxaline sodium salt]	0.289 ± 0.073
Cc1cnc(NC(=O)C2=C(O)c3ccccc3S(=O)(=O)N2C)s1 [Meloxicam]	0.245 ± 0.035
CCCc1ncc(C[n+]2ccccc2C)c(N)n1 [Amprolium hydrochloride]	0.359 ± 0.016
COc1cc(C(=O)OCCCN2CCCN(CCCOC(=O)c3cc(OC)c(OC)c(OC)c3)CC2)cc(OC)c1OC [Dilazep dihydrochloride]	0.232 ± 0.023
CC(C)(O/N=C(\C(=O)N[C@@H]1C(=O)N2C(C(=O)[O-])=C(C[n+]3ccccc3)CS[C@H]12)c1csc(N)n1)C(=O)O [Ceftazidime pentahydrate]	0.113 ± 0.0029
O=C(c1ccc(OCCN2CCCCC2)cc1)c1c(-c2ccc(O)cc2)sc2cc(O)ccc12 [Raloxifene hydrochloride]	0.062 ± 0.0013
CS(=O)(=O)c1ccc([C@@H](O)[C@@H](CO)NC(=O)C(Cl)Cl)cc1 [Thiamphenicol]	0.0715 ± 0.0096
CN(C)CC/C=C1\c2ccccc2CSc2ccccc21 [Dosulepin hydrochloride]	0.14 ± 0.0062
CCOc1nc2cccc(C(=O)O)c2n1Cc1ccc(-c2ccccc2-c2nnn[nH]2)cc1 [Candesartan]	0.292 ± 0.03
CCc1cc(C(N)=S)ccn1 [Ethionamide]	0.299 ± 0.05
CN(C)CCCC1(c2ccc(F)cc2)OCc2cc(C#N)ccc21 (stereo not drawn) [Citalopram Hydrobromide]	0.289 ± 0.024
Cn1c(=O)c2c(ncn2C)n(C)c1=O [Caffeine]	0.304 ± 0.065
COc1ccc(C(=O)NCc2ccc(OCCN(C)C)cc2)cc1OC [Itopride]	0.303 ± 0.083
Cn1cnc([N+](=O)[O-])c1Sc1ncnc2[nH]cnc12 [Azathioprine]	0.347 ± 0.045

— the supplement of paper PMC9262897, “Low-cost anti-mycobacterial drug discovery using engineered E. coli” (Nature Communications, 2022)
